Inconclusive results are not listed. A number with no mark means an inactive call. The source made the active and inactive calls. Calls follow the shape of the dose curve; as a rule, active = well fitted curve in either direction with a large enough effect; inconclusive = small, poorly fitted or top-dose-only effect; inactive = no such curve, though single readings can be large or run the other way.
Molecular target: Lysosomal alpha-glucosidase (Homo sapiens) (UniProt P10253)
Test: Confirmation of Inhibitors and Activators of Human alpha-Glucosidase From Spleen Homogenate;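 as to Potency: fluorescence of 4-methylumbelliferone released from a fluorogenic glucopyranoside substrate at pH 5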; as to activity change, both directions: 0% is about no effect
Conditions: alpha-glucosidase enzyme activity; series mostly up to 60.5 µM; activity change, both directions: at the top concentration
Summary of the method: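 Compounds titrated against spleen-homogenate alpha-glucosidase, pH 5.0, 1 mM 4-MU-glucoside substrate, 37 C for 40 min. Fluorescence after pH 10 stop, normalised to no-enzyme and enzyme controls; Hill-equation AC50.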
Potency is read from the fitted curve at half-maximal effect.

Compared with COc1ccc(/C=C/c2nnc(NC(=O)CSc3ccc(C)cc3)s2)cc1, COc1ccc(/C=C\c2nccc3c2[nH]c2ccccc23)cc1 is higher in “activity change, both directions” value: 13% for the first, 19.6% for the second.

First: C[C@H](NC(=O)/C(C#N)=C/c1ccc(O)c(O)c1)c1ccccc1
Second: Cc1ccc(-c2cc(C(=O)N/N=C/c3c(C)nn(-c4ccccc4)c3C)n[nH]2)s1
The “activity change, both directions” value of the first is higher: 3.9% for the first, 2.38% for the second.

Going from CCc1sc(-c2cc3ccc(O)cc3oc2=O)nc1-c1cc(C)ccc1C to Cc1ccc(S(=O)(=O)N2CCN(C(=O)CSc3nc4ccccc4c(=O)[nH]3)CC2)c(C)c1, the “activity change, both directions” value falls from 8.32% to -28.9%.

Going from OCCNc1nc(-c2cccs2)nc2ccccc12 to Cc1ccc2c(=O)c3ccccc3n(CCCN)c2c1C, the “activity change, both directions” value falls from 0.945% to -9.31%.

Compared with CC(=O)c1ccc(N2CCN(S(=O)(=O)c3ccc4[nH]c(=O)[nH]c4c3)CC2)cc1, Cc1cnc(C(=O)Nc2cc(S(=O)(=O)N3CCOCC3)ccc2N2CCN(C)CC2)cn1 is lower in “activity change, both directions” value: 0.795% for the first, -28% for the second.

With O=S(=O)(c1ccc(O)cc1)N1CCOCC1 the “activity change, both directions” value was -3.67%.

CCCN1CNc2c(c(=O)[nH]c(=S)n2CCc2ccc(C)cc2)C1 was tested, and the Potency was 25.1 µM (active).
N#Cc1ccc(N2CCN(S(=O)(=O)c3ccc4c(c3)CC(=O)N4)CC2)cc1 was tested, and the Potency was 1.16 µM [inhibitor] (active).

First: COC(=O)CSc1ccc(C#N)c(SCC(=O)OC)c1
Second: CCCn1c(N)c(CC)c(=O)[nH]c1=O
The “activity change, both directions” value of the first is higher: 4.51% [at 31.5 µM] for the first, -3.88% [at 31.5 µM] for the second.

First: O=C1CC(N2CCN(c3cccc(C(F)(F)F)c3)CC2)C(=O)N1c1ccc(F)cc1 (configuration not stated)
Second: CCc1ccc(N=CC23c4ccccc4C(c4ccccc42)C2C(=O)N(c4ccc(OC)cc4)C(=O)C23)cc1 (configuration not stated)
The “activity change, both directions” value of the first is lower: 0.41% [at 31.5 µM] for the first, 2.73% [at 31.5 µM] for the second.

From PubChem BioAssay AID2113 (National Center for Advancing Translational Sciences (NCATS), 2009)
